Only some compounds are listed: those with a hit (about 3.8% of all), similar ones and a draw of the others.
ATXN2 expr inh = inhibitors of ATXN2 expression; HEK-293 ATXN2-luciferase reporter, luminescence, 24 h; Potency, µM (series often up to 57 µM), usual class: inhibitors; 360,000 compounds, 0.72% hits; AID 1745845; also: nearly all actives have a fitted effect of over 55% in size
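ATXN2-luciferase reporter cells (luciferase flanked by upstream and downstream ATXN2 gene portions) were treated 24 h at 37 °C with compounds at up to 57 uM. SteadyGlo luminescence gave expression; GF-AFC fluorescence gave viability.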
HT1080-NT tox = kills 2HG-producing HT-1080-NT fibrosarcoma cells; HT-1080-NT fibrosarcoma viability, CellTiter-Glo ATP luminescence, 48 h; Potency, µM (highest dose often 46.1 µM), actives largely listed as cytotoxic; 360,000 compounds, 1.6% hits; AID 686970;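 also: NT is the 2HG producing partner of a matched IDH1 knockdown line; nearly all actives have a fitted effect of over 55% in size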
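750 cells/well, RPMI + 5% FBS; 2 h settle, compound pin-transfer, 48 h at 37 degrees C. CellTiter-Glo 10 min RT, luminescence. Normalized to DMSO and media-only wells.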
HepG2 tox-1 = kills HepG2 cells in TGF-b inhibitor counter-screen | AID 588856 | 410,000 compounds, 0.76% hits | HepG2 CAGA-GFP viability, ATP luminescence, 18 h | Potency, µM (series often up to 46.1 µM), usual class: cytotoxic
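HepG2 CAGA-GFP cells (1000/well, DMEM with 1% FBS) received compound, then TGF-beta at 500 pg/mL final, and were incubated 18 hours at 37 degrees C. Viability was read by CellTiter-Glo luminescence. Media-only wells were set as complete cell-killing and DMSO as no toxicity.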
HT1080 IDH1KD tx = HT-1080 IDH1 knockdown cell toxicity (counter line); HT-1080 IDH1 knockdown viability, ATP luminescence, 48 h; Potency, µM (doses to about 46.1 µM), actives largely listed as cytotoxic; 360,000 compounds, 2% hits
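After a 2 h attachment period, IDH1KD HT-1080 cells took pin-transferred compound for 48 h at 37 °C; ATP-based luminescence after 10 min room-temperature reagent incubation reported viability.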
S2 tox = cell viability loss in ATXN counter-screen | S2 cells (HEK-293 line with an ATXN2-luciferase reporter) viability, CellTiter-Fluor protease fluorescence, 24 h | Potency, µM (doses to about 56.7 µM), hits mostly cytotoxic | 400,000 compounds, 0.49% hits; also: nearly all actives have a fitted effect of over 40% in size
TGFb SMAD3 inh = blocks TGF-b signaling; HepG2 CAGA-GFP TGF-b/SMAD3 reporter, GFP fluorescence, 18 h; TGF-beta stimulated, 500 pg/mL final; Potency, µM (series often up to 46.1 µM), hits mostly inhibitors; 410,000 compounds, 1.2% hits; AID 588855; also: nearly all actives have a fitted effect of over 65% in size
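Cell-based qHTS in HEPG2 carrying a CAGA-GFP Smad reporter; compounds added before 500 pg/mL final TGF-beta, 18 h incubation at 37 degrees C, GFP fluorescence quantified per cell by imaging cytometry.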
TGFb CAGA inh = TGF-b pathway inhibition, cherry-pick retest. shares compounds with TGFb SMAD3 inh. HepG2 CAGA-GFP TGF-b reporter, GFP fluorescence, 18 h; cells stimulated with TGF-beta, 500 pg/mL. Potency, µM (series often up to 46.1 µM), most hits filed as inhibitors. 1,600 compounds, 63% hits; also: nearly all actives have a fitted effect of over 65% in size
HepG2 tox-2 = counter-screen for TGF-b inhibitors: cytotoxicity in HepG2 cells | HepG2 CAGA-GFP viability, ATP luminescence, 18 h; cells stimulated with TGF-beta, 500 pg/mL | shares compounds with TGFb SMAD3 inh | Potency, µM (series often up to 46.1 µM), hits mostly inhibitors | 1,600 compounds, 27% hits; also: nearly all actives have a fitted effect of over 70% in size
TGFb CCL64 inh = orthogonal confirmation of TGF-b inhibitors in CCL64 cells | 1,600 compounds, 41% hits | AID 720536 | shares compounds with TGFb SMAD3 inh | Potency, µM (doses to about 46.1 µM), usual class: inhibitors | CCL64 CAGA-GFP reporter, TGF-b stimulated, GFP fluorescence, 18 h; also: nearly all actives have a fitted effect of over 65% in size
COP TGFb inh = TGF-b inhibition validated with COP promoter | HepG2 COP-GFP TGF-b reporter, GFP fluorescence, 18 h; cells stimulated by added recombinant TGF-beta | shares compounds with TGFb SMAD3 inh | Potency, µM (highest dose often 46.1 µM), actives largely listed as inhibitors | AID 720537 | 1,600 compounds, 3% hits; also: nearly all actives have a fitted effect of over 70% in size
Numbers stand for hits; . = inactive; ? = inconclusive; / = no result shown. Calls follow the shape of the dose curve; as a rule, active = well fitted curve in the direction sought with a large enough effect; inconclusive = small, poorly fitted or top-dose-only effect, or another doubt; inactive = no such curve, though single readings can be large; an effect the other way counts as inactive or inconclusive.

SMILES | ATXN2 expr inh | HT1080-NT tox | HepG2 tox-1 | HT1080 IDH1KD tx | S2 tox | TGFb SMAD3 inh | TGFb CAGA inh | HepG2 tox-2 | TGFb CCL64 inh | COP TGFb inh
O=C(C#Cc1ccccc1)Nc1cccc(F)c1 | ? | ? | . | 3.66µM | ? | 3.98µM | 2.06µM | 6.51µM | 5.8µM | .
COc1ccc(NC(=O)C#Cc2ccccc2)cc1 | . | ? | . | ? | . | ? | / | / | / | /
Cc1cc(S(=O)(=O)c2ccc(Cl)cc2)nc(S(=O)(=O)c2ccc(Cl)cc2)c1C#N | / | ? | . | 6.51µM | 0.794µM | 7.08µM | 5.8µM | 18.4µM | 1.84µM | 18.4µM
CC(C)C(=O)OCc1cccc(OC(=O)[C@@H]2N3C(=O)[C@@H](NC(=O)Cc4ccccc4)[C@H]3SC2(C)C)c1 | . | / | / | / | ? | / | / | / | / | /
O=C(/C=C/c1ccccc1)CCN1CCOCC1 | ? | ? | 10µM | 18.4µM | ? | 7.08µM | 2.59µM | 7.31µM | 10.3µM | ?
CCCCOc1ccc(C(C)NC(=O)CN2C(=O)CSc3ccc(S(=O)(=O)N4CCOCC4)cc32)cc1 (configuration not stated) | / | / | . | / | / | ? | / | / | / | /
O=C(c1cccc(F)c1F)N1CCOc2ccc(CN3CCC(Oc4cccnc4)CC3)cc2C1 | / | / | / | / | . | / | / | / | / | /
COc1ccccc1NC(=O)c1ccc([N+](=O)[O-])o1 | . | ? | 13µM | ? | . | 2.8µM | ? | ? | ? | .
NC(=O)c1sc(-c2ccsc2)cc1NS(=O)(=O)c1ccc(C(F)(F)F)cc1 | . | . | . | . | . | ? | 23µM | ? | ? | .
Cc1cccc(NC(=O)C2CCCN(S(=O)(=O)c3ccc(Br)s3)C2)c1 (configuration not stated) | . | / | . | / | ? | ? | / | / | / | /
O=S(=O)(/C(=C\c1ccc(C(F)(F)F)cc1)c1nc2ccccc2[nH]1)c1ccccc1 | 5µM | 1.8µM | 18µM | 1.5µM | 7.1µM | 4.5µM | 2.9µM | 2.6µM | 3.3µM | ?
Cc1ccc(S(=O)(=O)N2CC=C(c3ccc(F)cc3)CC2)cc1 | . | . | . | . | ? | 3.16µM | ? | . | . | .
COc1cc(NC(=O)Cn2cc(C(=O)c3ccc(F)cc3)c(=O)c3ccc(C)nc32)cc(OC)c1 | . | / | . | / | ? | . | / | / | / | /
CSc1cccc(NC(=O)CCCOc2ccc(Cl)cc2C)c1 | . | ? | . | ? | . | 12.6µM | 20.6µM | . | . | .

Bioassay records (PubChem BioAssay)
